# Assay results: paper PMC12136788
# Numbering of substitutions follows the chain as printed. In all, about 24,000 sequences were measured (“enrichment r”: median about 0.99, highest 2% from about 3.7 on). The entries come from a sample that favours the highest values as a whole.
# T1: UNK ZnF1-3 (human, UniProt Q9C0B0 31-174)
# T1 sequence: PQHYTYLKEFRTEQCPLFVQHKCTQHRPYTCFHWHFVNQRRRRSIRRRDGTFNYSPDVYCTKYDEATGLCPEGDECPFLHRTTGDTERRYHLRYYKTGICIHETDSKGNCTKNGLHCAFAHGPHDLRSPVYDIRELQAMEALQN
# B1: 90994690_90994914_4067_CDS_ENSMUSG00000040687_ENSMUST00000111370|mouse|control|control (ssRNA)
# RNA: GGGAGUUCUACAGUCCGACGAUCGAGGUACCUGUCGAUCAUUUCCUGAGGACCCUGGUCCAUACCCAUUCCUUCUCUUUCCAACAUUACAGCAUCUAAGAAUGCAUCUUCCCAGAACUGCAUUUGGUCCCAUAAGGUAGAACGCAACAGAGGAUUGAGCAUCA
# B2: chr7:130129250:130129251:+_ENSMUSG00000030779_ENSMUST00000052135|mus_mus|FALSE|FALSE (ssRNA)
# RNA: GGGAGUUCUACAGUCCGACGAUCCUCCUCUGGUAAGAAGGGUGGUUUCUCUUUCUUCCCGAUUGCAUAGGCCUCUGCAUCUAUAGUUGGUAUUGCAUAUUUUCCAGUGUUUGUAAGCAUUGCACCUUUCAUGUUAGGAUCUUUCAACAGAGGAUUGAGCAUCA
# B3: chr14:89338683:89338684:+_ENSG00000165533_ENST00000346301|hu_hu|hu_hu_hu_mus_False|38_98 (ssRNA)
# RNA: GGGAGUUCUACAGUCCGACGAUCGUGGUUGUUGUGGACCAGAGCCAGCCUGAAGCAUUGGUGGGCCAAGUUUGUAUCUCCGAUUCCCACAGCUAUGUGUCCCAAGUUGUACCAGACAUCAGCUGCCUCUUCUUCAUUUUCAGCCAACAGAGGAUUGAGCAUCA
# B4: chr3:179287964:179287965:+_ENSG00000136518_ENST00000429709|hu_hu|hu_hu_hu_mus_True|68_68 (ssRNA)
# RNA: GGGAGUUCUACAGUCCGACGAUCCUUGAGUGGUGAGAUGGCCUCCAUGUUCUCCCUGGGCACGCGGAGAGCAUUAGUGUCUAUGUAGUAGGUGGGCCCGCCCUGCUUGCCUUUGUCACCAUCAAUCUCCAUCAUUGUACUUCCCAACAGAGGAUUGAGCAUCA
# B5: chr7:117217587:117217588:+_ENSMUSG00000061079_ENSMUST00000084727|mus_hu|FALSE|FALSE (ssRNA)
# RNA: GGGAGUUCUACAGUCCGACGAUCGAUAUAAGCUGUGGUACCAUCUUCCAGCUGAACCGCCUGUAAUGCACUCUGGUCAUAACUAUUACUUUUAGGUAUGGGUACAUGUUGAACAUAGGCCGCAGAACCAUCUUCCAACUGAAUCAACAGAGGAUUGAGCAUCA
# B6: chr5:95152273:95152274:-_ENSG00000173221_ENST00000237858|hu_mus|motif|central (ssRNA)
# RNA: GGGAGUUCUACAGUCCGACGAUCCAGCCGAGUCAUCAGCUCCCCAGUCUGUUGCAUGGAGAUUAGAUCACUGCAUCCGCCGGUGCAGUCUUUACCUAUGAAGACCCGAGGAACUGUUCUCGCUCCGGUGAGCUGUUGUAAAUACAACAGAGGAUUGAGCAUCA
# B7: 12280944_12281064_4437_CDS_ENSMUSG00000032625_ENSMUST00000046121|mouse|control|control (ssRNA)
# RNA: GGGAGUUCUACAGUCCGACGAUCGGGCUGGGUGCAGGUUUCCUCCAAAACUAUUUGUUUAUUACCAUCUAUGAUGAGCUCUGUGUUAGCACAGAACUCUUCGUCCACCACUUUGCUGAAAUCCUCAGCUGAGCCAUCACUCACCAACAGAGGAUUGAGCAUCA
# B8: chr7:75956504:75956505:-_ENSG00000170027_ENST00000307630|hu_mus|motif|central (ssRNA)
# RNA: GGGAGUUCUACAGUCCGACGAUCAUAGAACUGCAUGUCACUAUAGCAACAUCCAAAACAGAUCAAUCUGUUACAAUCACGGUUUGGUAAAGCAAACUUUACCCCUGAAAGGAAAAAAUUAAAUUAAAAAAAAGAAGUUUAAAACAACAGAGGAUUGAGCAUCA
# B9: chr15:79189586:79189587:+_ENSG00000185787_ENST00000426013|hu_hu|motif|central (ssRNA)
# RNA: GGGAGUUCUACAGUCCGACGAUCUGAAAACACUGGCAGCAAUUUUGAAAUGAAAAAAAAAAAGAAAGAAGAAAAAAGGAGCGGUUACCCCCUUUUAUUUUUUCUCUGUUUAAAAUCAAACAGAAAACAAACAUCAAUUGUUAUCAACAGAGGAUUGAGCAUCA
# B10: chr15:79189586:79189587:+_ENSG00000185787_ENST00000426013|hu_hu|FALSE|FALSE (ssRNA)
# RNA: B9 RNA with G82U, G83A
# B11: chr9:37780659:37780660:-_ENSG00000107371_ENST00000396521|hu_hu|FALSE|FALSE (ssRNA)
# RNA: GGGAGUUCUACAGUCCGACGAUCGGUUCACCUGAAAAAACCCAUAGUUUUUUGCCUCAACUGACCUGUAAAAAAGUCCACCUAUAUCAACUUUCUGCCAAUCUGGAGAAGAUCUGUUUUCUUUGAUCUGACGUCAUGUGUUCACAACAGAGGAUUGAGCAUCA
# B12: chr7:75956504:75956505:-_ENSG00000170027_ENST00000307630|hu_mus|FALSE|FALSE (ssRNA)
# RNA: B8 RNA with G80U, G81A
# B13: 65006457_65008074_834_CDS_ENSMUSG00000029920_ENSMUST00000031984|mouse|control|control (ssRNA)
# RNA: GGGAGUUCUACAGUCCGACGAUCUGUUGAUUCAAUCAACUUUAGAAGAUCACUGUCACUUCUUUGUGGAAACAGUUCCUUCAAUGUCUGAAGCUUAGCAUCUUUAAGAUCUUCCAAUUCUGAAAGGUCUUCCAGUUCUGAACUCAACAGAGGAUUGAGCAUCA
# B14: 54532588_54532708_162_CDS_ENSMUSG00000073678_ENSMUST00000097739|mouse|control|control (ssRNA)
# RNA: GGGAGUUCUACAGUCCGACGAUCGAAUUUAAAUGUAUCCUUUUUUUUUUCCCCUAAAAAAGGGAUGUAAAAAAUCCAAUAUGAAACAGAAAAAGUACACAUGAAAUACAAAAUACACUGUCUGUUUGGCUCUGGAGCAGUUAGCAACAGAGGAUUGAGCAUCA
# B15: chr1:225611761:225611762:-_ENSG00000143815_ENST00000272163|hu_mus|hu_hu_hu_mus_True|8_98 (ssRNA)
# RNA: GGGAGUUCUACAGUCCGACGAUCCCAGGCCAUCGGCCUCUUACCACUUCACCCUCAACAAACUUCCUACUUGGCAUUUUCUAAAAUUAGUCUGGCCGCGCUCCGGCGGGAACUCCAGCCACUCCAGGGAGAAUAGUAGCAGCCCAACAGAGGAUUGAGCAUCA
# B16: 35472726_35489589_359_3pUTR_ENSMUSG00000029840_ENSMUST00000031866|mouse|control|control (ssRNA)
# RNA: GGGAGUUCUACAGUCCGACGAUCCUGUCCACAAUCUGCAGCAUAAUGAAGAGGCUUCCUUCCACCCUCUAGUGUCCGGUUGACAUCUUCUCCCUUAGCCACAUAGUCCUUCACCUCAUCCAAGUCUCCGUUUUUCAGGGCCCACAACAGAGGAUUGAGCAUCA
# B17: chr17:47010600:47010601:-_ENSG00000159210_ENST00000290330|hu_hu|FALSE|FALSE (ssRNA)
# RNA: GGGAGUUCUACAGUCCGACGAUCACUGACAGUCACGUAGCCAUUCUCUGCCAGCUGCAGCACCACGGUGUGAUCCAUAUUGAGCUCAGCUGGAACAGACUGAAUGAGGUAAGUGCCGCCCACAGGGAUGAUGCCGAAGCCAGUCAACAGAGGAUUGAGCAUCA
# B18: chr2:217001844:217001845:+_ENSG00000079246_ENST00000392132|hu_hu|FALSE|FALSE (ssRNA)
# RNA: GGGAGUUCUACAGUCCGACGAUCGCCGACUUGAGGAUUAGCUCUUUUGUCAUAAGCAUAUCGAACUAUGGCCACCAUGUCUAAGUCAUCCAAAGCAUGAAUCAGGGAGGAAAGUGCAACUGCAGCUGCCUCAUCAUCUCUUGCCAACAGAGGAUUGAGCAUCA
# B19: chr21:40768814:40768815:+_ENSG00000182093_ENST00000333781|hu_mus|motif|central (ssRNA)
# RNA: GGGAGUUCUACAGUCCGACGAUCCUGGCCUUCCCCUCAGCUGAAAGGGUGGAGAACGAUAGCCACAACUUUGUUACAGACGGAAAUCCAACAGGUGAUUCCAAUUCCACCUGCUACUCGAGUAGGAAAGGCUACCAGGCGGUCCAACAGAGGAUUGAGCAUCA
# B20: 96412582_96412966_892_CDS_ENSG00000111144_ENST00000228740|human|control|control (ssRNA)
# RNA: GGGAGUUCUACAGUCCGACGAUCGCCACCAUAAGGGAAGGAUGGUGGCAGGACCAAUAGGUCAUACUGUCCCCAUACAUACGGUCCUCCCAGAUCUUCUGCUAUUUUAAGCAUAGAUUCAGUCUCAGAAAACUCAUAAGCAGACAACAGAGGAUUGAGCAUCA
# B21: 32585910_32588873_1288_CDS_ENSMUSG00000024381_ENSMUST00000025239|mouse|control|control (ssRNA)
# RNA: GGGAGUUCUACAGUCCGACGAUCUGAGAAAGGCCCAGGGGCCUCAAACUGGGAGGGGGUGGUCACGCUGAUCUCAGGGACAAAUGCGUCAUCAAAAAGGCUGAGAAUCUGCUCCUGCUUCAUCUCCUUGGAUGGGGUGUGUUUCAACAGAGGAUUGAGCAUCA
# B22: chrX:117107323:117107324:-_ENSG00000003096_ENST00000371878|hu_mus|motif|central (ssRNA)
# RNA: GGGAGUUCUACAGUCCGACGAUCUUUGAGCUGCAACAGUACAAAUGGGAUAUAAACCUCAGCAUAGCCUUAGGCCACAGCGGAUAGAGAUCAGUGACUAAAUUCAGCAGCCCGCUUUCCUCCUGUGAAAGCUCUGGCCACACACAACAGAGGAUUGAGCAUCA
# Target: T1, UNK ZnF1-3
# Experiment: nsRBNS (natural sequence RNA bind-n-seq); RBNS binding buffer (assumed for nsRBNS): 25 mM Tris pH 7.5, 150 mM KCl, 3 mM MgCl2, 0.01% Triton X-100, 500 ug/ml BSA, 20 U/ml SUPERase-In, 4 C; UNK is unkempt and MSI1 is Musashi-1; names of the RNAs are library labels; protein concentration not given here; high values mean tight binding
row,Binder,binding signal
1,B1,0.917 enrichment R
2,B2,0.384 enrichment R
3,B3,0.877 enrichment R
4,B4,0.757 enrichment R
5,B5,0.834 enrichment R
6,B6,1.01 enrichment R
7,B7,0.732 enrichment R
8,B8,6.25 enrichment R
9,B9,3.68 enrichment R
10,B10,3.39 enrichment R
11,B11,0.913 enrichment R
12,B12,9.16 enrichment R
13,B13,0.355 enrichment R
14,B14,1.05 enrichment R
15,B15,1.11 enrichment R
16,B16,0.866 enrichment R
17,B17,0.843 enrichment R
18,B18,1.53 enrichment R
19,B19,1.05 enrichment R
20,B20,0.524 enrichment R
21,B21,1.65 enrichment R
22,B22,1.34 enrichment R
